molecular target: EPS15 121-215, P42566
Sequence (P42566 121-215): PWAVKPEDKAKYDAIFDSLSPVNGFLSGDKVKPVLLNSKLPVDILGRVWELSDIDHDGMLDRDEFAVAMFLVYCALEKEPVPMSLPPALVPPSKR

Selected by phage display, active:
NPFLNGNVPVMPSLDE confidence 4
YPDRVTQNPFIPTFGD [GRIN2B, Q13224] confidence 3
DSASSNPFALPNSVTP [WDR59, Q6PJI9] confidence 3
QGRPVSVWDVLFSSYL [EPPK1, P58107] confidence 3
NPFNSSKLPEGHSSQQ [SYTL2, Q9HCH5] confidence 2
GLNPFGDSTHAAAAAA [ZIC3, O60481] confidence 2
MQDPFGGNPFTALLAG [UBQLNL, Q8IYU4] confidence 3
NPFEDDFGAPKVGVAA [PYGO2, Q9BRQ0] confidence 2
GNPFMGVSATAVSSSS [CHD8, Q9HCK8] confidence 2
EFGPENPFRTQQMAAP [CDC40, O60508] confidence 4
NPFNEEPAETVSSSDT [PLEKHM2, Q8IWE5] confidence 2
YSNNPFWNGVQTNPFL confidence 2
NPFSVSNPNPLLPSPA [RBM20, Q5T481] confidence 2
HANPSNPFYEALSTPS [LMTK3, Q96Q04] confidence 4
QIMENPFVQSMLSNPD [UBQLN1, Q9UMX0] confidence 3
NPFLTGLSAPSPTNPF [EPN3, Q9H201] confidence 3
SNPFMTGAPTGQFPTG confidence 3
NPFLVAAQDSETDYVT [RTN4, Q9NQC3] confidence 2
TPSEADRWLEEVSKSV [NUMB, P49757] confidence 3
NPFSAAPAATTVVQTH [SAP130, Q9H0E3] confidence 3
NPFWNVSTQPQQLPRP confidence 4
PLLTGVSSSTNPFRPQ [GNG5, P63218] confidence 3
NPFSVHTATAVPSGKI [POLA1, P09884] confidence 3
NPFVPSMPAAPPTLPL [DENND1A, Q8TEH3] confidence 2
DSPGLNASNPFTQLER [DLGAP5, Q15398] confidence 2
LNPFEVLQIDPEVTDE [DNAJC8, O75937] confidence 3
NPFTTLTDRELEEYRR [ADD1, P35611] confidence 3
NPFNTPHLQLVHDGLG [SLC25A3, Q00325] confidence 2
ELTGEKFLEMANPNVA [MACF1, Q9UPN3] confidence 2
LNQGNPFIATSGPGHL [CHD7, Q9P2D1] confidence 2
PLSPGNPFSPGTPISP [WNK4, Q96J92] confidence 3
SAVSSVVNKFNPFDLI [PCLO, Q9Y6V0] confidence 3
LMNFLGDSNPFNLLRM [BCL11B, Q9C0K0] confidence 2
DMESDIRSWELFLSNV [TTC3, P53804] confidence 2
LNPFLTKSSGDVHLSI [PICALM, Q13492] confidence 4
YTNPFSDNHQSPFLEG [PRUNE2, Q8WUY3] confidence 2
DVGLGINPFADGMGAF [ZIC1, Q15915] confidence 3
GGNPFASVGSSSSSGE [UBQLN2, Q9UHD9] confidence 2
QSWLSATLSLATDTMR [MYO18B, Q8IUG5] confidence 2
TQAPPLHTATTNPFLT [MLLT10, P55197] confidence 4
SSEVNIVNPFALESTI [SLC1A1, P43005] confidence 2
TPSEAERWLEEVSQVA [NUMBL, Q9Y6R0] confidence 3
TPLMNPFRLENVTVSE [TMEM114, B3SHH9] confidence 4
AAGPSVASSTNPFQTN confidence 3
TPFGQVAAAGVSSNPF confidence 3
VNPFAQETLFVGNDQV [TMEM108, Q6UXF1] confidence 3
NPFTPDSLLLHSSGQA [WEE1, P30291] confidence 4
NPFLPSDSSKTSELHS [KIAA1549, Q9HCM3] confidence 2
NPFLPYISDTGTTPPE [DRAM1, Q8N682] confidence 4
VQEQFGGNPFATATTD [UBQLN3, Q9H347] confidence 4

molecular target: CRK 124-198, P46108
Sequence (P46108 124-198): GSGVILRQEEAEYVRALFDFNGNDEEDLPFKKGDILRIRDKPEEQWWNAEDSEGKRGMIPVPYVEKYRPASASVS

Selected by phage display, active:
TPVAIATQLPPKVSAA [EP400, Q96L91] confidence 2
PPEPLLPLKAPATQPH confidence 2
DDTVEMPLPKKLKSVT [TPR, P12270] confidence 2
KPMLPAKFGQPQGSPA [SIM2, Q14190] confidence 2
FSMQEPMVPAKLGTQA [PPFIA4, O75335] confidence 3
PGLQAPPLPPRVGLPT [VPS37B, Q9H9H4] confidence 4
PHSSPPPLPAKASRQL [PHLDB1, Q86UU1] confidence 3

molecular target: KEAP1 321-609, Q14145
Sequence (Q14145 321-609): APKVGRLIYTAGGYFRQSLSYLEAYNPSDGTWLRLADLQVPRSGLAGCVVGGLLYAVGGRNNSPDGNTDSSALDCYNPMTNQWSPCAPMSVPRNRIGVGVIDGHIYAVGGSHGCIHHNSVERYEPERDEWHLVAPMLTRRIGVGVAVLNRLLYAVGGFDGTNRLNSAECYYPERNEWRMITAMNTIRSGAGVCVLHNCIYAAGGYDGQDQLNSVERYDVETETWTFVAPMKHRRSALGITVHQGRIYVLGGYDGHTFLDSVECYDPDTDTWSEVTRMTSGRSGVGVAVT

Selected by phage display, active:
VEKDKVTGETRVLSST [PALM, O75781] confidence 2
GGIIDPSTGERFPVTD [PLEC, Q15149] confidence 4
REHNPESGEEVVTLLE [ZBED9, Q6R2W3] confidence 2
TTWLHPVTGEAVVTGH [PLEKHA5, Q9HAU0] confidence 2
FALEYEADSGEVTSVI [C2orf68, Q2NKX9] confidence 2

Reference: paper PMC8769072, “Proteome‐scale mapping of binding sites in the unstructured regions of the human proteome” (Molecular Systems Biology, 2022)
